# Assay results reported in the OligoGym collection.
# Molecular target: MFNG
# Experiment: pooled miR-30 sensor sort-seq; sequence = guide strand
# Conditions: shRNA
# Further: reference of the scale not given here.
row,Sequence,sensor-assay potency score (higher = more potent)
1,TTGCACTCAATGATATAGCCCA,-0.194
2,ATAGTTGTCATCGTCCACATGG,-0.521
3,TTTGTCTGGGCTGTCGGTGAAG,-0.931
4,AACTGTACCAGCCTCGTGCGGT,-0.733

# Molecular target: MFRP
# Experiment: as above
# Conditions: shRNA
row,Sequence,sensor-assay potency score (higher = more potent)
1,TGAAGTTGTGGAACTGTAGTTC,0.0577
2,TATGCTGAGGGCTTCGATCTTG,-0.113
3,TGGTGTTGTAGCTCAGACCGAG,-0.523
4,TAGTTCTATGCTGTGTCCGGCA,-0.362
5,TTGCAGAACTCGGTCTTGCTCG,-0.303
6,TCAAACTTGCACTCGTCCTGAG,0.173
7,TACTGCTGCAGGTAGCTGGGAG,-0.172
8,TTGGTGAGGGTACTGCTGCAGG,-0.958
9,TTGTCATCGCTGCCATCGGTGC,-1.66
10,TGTAGTTCTATGCTGTGTCCGG,-0.086
11,TGTCCTAAACAGCACAGCCAGC,-1.58
12,TGGAACTGTAGTTCTATGCTGT,-0.0204

# Molecular target: MIA
# Experiment: as above
# Conditions: shRNA
row,Sequence,sensor-assay potency score (higher = more potent)
1,TTTGCCAGGTTTCAGGGTCTGG,-1.17
2,TGTCTGTCTTCACATCGACTTT,-1.3
3,TAGTAATCTCCCTGAACGCTGC,-0.496
4,TGAATGGTCAGGAATCGGCAGT,-0.833
5,TGGTCCGCACACAGCTTCCGGT,-1.49
6,TTGGGCATAGGACCACCCCTGA,-1.13
7,TCTCGGACAATGCTACTGGGGA,-1.23
8,TTCAGGGTCTGGTCCTCTCGGA,-0.169
9,TTTGTCTGTCTTCACATCGACT,-0.999
10,TGGTCCTCTCGGACAATGCTAC,-1.39
11,ATTTGTCTGTCTTCACATCGAC,-0.34
12,TCAGGGTCTGGTCCTCTCGGAC,-1.41

# Molecular target: MIB1
# Experiment: as above
# Conditions: shRNA
row,Sequence,sensor-assay potency score (higher = more potent)
1,TTCCTTATGACACTTTGCCAGT,-1
2,TATGCTGTCGTTCAACAGCAAG,-1.72
3,TTAAAGTCTCAAACATTCCATC,-0.848
4,TTTAGCAACATCTCCATTGGCA,0.277
5,TTGACCACTGACTTTTTCCTTA,0.24
6,TTTACATCCACATCTGGTCTTT,0.23
7,ATTGACATTGGTATTATCCTTG,0.229
8,ATTGGTATTATCCTTGTCCTTT,-0.409
9,TTTAGATAGTAAAACACGCATT,-0.883
10,TTAACTCATCAGAACTTCCAAC,-0.501
11,TAGAAGTTTAATTCGTTCCAGG,0.00519
12,TTCAACTACTGCTCGACACTGC,0.708
